# Values quoted from earlier work, collected in PubChem BioAssay AID977611.
# Out of some 3,900 compounds screened, about 3,900 (100%) were called active. The limit is not given here; nearly all actives have Kd up to about 4200 µM. The set was probably picked from earlier hits. This is one part of the list. Where a SMILES comes first, the peptide text is derived from it. Non-standard residues stand in square brackets, D forms with d. Residues, ends and D or L forms follow the SMILES beside them. Peptide text beside a SMILES is read from it. [ ]: non-standard residue; d: D form. Orn(CH(NH2)2) = NC(N)NCCC[C@H](N)C(=O)O
# Experiment: PubChem AID 977611
# Conditions: PDB protein-ligand complexes, literature Kd
molecule,measurement,setting,value
CC[C@H](C)[C@H](NC(=O)[C@H](CC(=O)O)NC(=O)[C@H](Cc1c[nH]c2ccccc12)NC(=O)[C@H](Cc1ccccc1)NC(=O)[C@H](CCCCN)NC(=O)[C@H](CC(C)C)NC(=O)[C@@H](NC(=O)[C@H](Cc1ccccc1)NC(=O)[C@@H](N)CC(N)=O)[C@@H](C)O)C(=O)N[C@@H](Cc1ccccc1)C(=O)N[C@@H](CCCNC(N)N)C(=O)N[C@@H](CCCCN)C(=O)O (H-NFTLKFWDIF[Orn(CH(NH2)2)]K-OH),Kd,"protein: Chaperone surA-P1, PDB entry 2pv2",1.23 µM (active)
H-QLAWFDTDL-OH,Kd,"protein: Tax-interacting protein-1 (TIP-1), PDB entry 3diw",0.19 µM (active)
H-NFTLKFWDIF-OH,Kd,"protein: Chaperone surA(P2), PDB entry 2pv3",5.57 µM (active)
NCc1cccc(-n2cccc2)c1,Kd,"protein: CATIONIC TRYPSIN, PDB entry 4abd",40 µM (active)
NCc1cccc(-n2cccn2)c1,Kd,"protein: CATIONIC TRYPSIN, PDB entry 4abe",400 µM (active)
NCc1cccc(N2CCCC2)c1,Kd,"protein: CATIONIC TRYPSIN, PDB entry 4abh",71 µM (active)
NCc1ccccc1-n1cccn1,Kd,"protein: INTEGRASE, PDB entry 4ahv",15000 µM (active)
O[P+](O)(O)O[C@@H]1C(OCc2ccccc2)[C@H](O[P+](O)(O)O)[C@@H](O[P+](O)(O)O)C(OCc2ccccc2)[C@H]1O[P+](O)(O)O (stereo partly specified),Kd,"protein: Inositol hexakisphosphate and diphosphoinositol-pentakisphosphate kinase 2 PPIP5K2, PDB entry 4nzo",0.17 µM (active)
C[C@@H]1O[C@@H](O)[C@H](O)[C@H](O)[C@H]1O,Kd,"protein: Putative rhamnosidase, PDB entry 3w5n",135 µM (active)
C[C@H]1O[C@H](O)[C@@H](O)[C@@H](O)[C@@H]1O,Kd,"protein: Pyocin L1, PDB entry 4led",5000 µM (active)
O=S(=O)(Nc1nc2ccc(Cl)cc2s1)c1cc2ccccc2s1,Kd,"protein: 3-phosphoinositide-dependent protein kinase 1 PDK1, PDB entry 4rqv",9 µM (active)
CC(C)C[C@H](NC(=O)[C@@H](N)CC(=O)O)C(=O)N[C@@H](Cc1ccccc1)C(=O)O (H-Asp-Leu-Phe-OH),Kd,"protein: DNA polymerase III subunit beta, PDB entry 4k3m",281 µM (active)
H-SFGDGFADF-OH,Kd,"protein: AP-2 complex subunit ?-2, PDB entry 2iv9",46 µM (active)
H-DLLDSLGF-OH,Kd,"protein: Chemotaxis protein cheY, PDB entry 2pmc",64.7 µM (active)
H-DEEGGGEEDQDFDLSQLH-OH,Kd,"protein: p120 catenin isoform 4A delta 1 (deletion, residues 613-643), PDB entry 3l6x",40 µM (active)
H-SGFSF-OH,Kd,"protein: Ras GTPase-activating protein-binding protein 1, PDB entry 4fcm",115 µM (active)
H-LAPPKPPLPE-OH,Kd,"protein: The second SH3 domain from CAP/Ponsin, SH3b, PDB entry 4ln2",248 µM (active)
CC(C)C[C@H](NC(=O)[C@@H]1CCCN1C(=O)[C@@H]1CCCN1C(=O)[C@H](CC(C)C)NC(=O)[C@@H]1CCCN1C(=O)[C@H](CCCNC(N)N)NC(=O)[C@@H](N)CCCCN)C(=O)N1CCC[C@H]1C(=O)N[C@@H](CO)C(=O)O (H-K[Orn(CH(NH2)2)]PLPPLPS-OH),Kd,"protein: phosphatidylinositol 3-kinase (PI3K) SH3 domain, PDB entry 3i5r",40 µM (active)
H-APPPRPPPPE-OH,Kd,"protein: The first SH3 domain from CAP/Ponsin, SH3a, PDB entry 4lnp",214 µM (active)
CC(C)CCCCCCC(=O)N[C@H]1[C@H](Oc2c3cc4cc2Oc2ccc(cc2Cl)C[C@H]2NC(=O)[C@H](N)c5ccc(O)c(c5)Oc5cc(O)cc(c5)[C@H](NC2=O)C(=O)N[C@H]4C(=O)N[C@H]2C(=O)N[C@H](C(=O)N[C@H](C(=O)O)c4cc(O)cc(O)c4-c4cc2ccc4O)[C@H](O)c2ccc(cc2)O3)O[C@H](CO)[C@@H](O)[C@@H]1O,Kd,"protein: Maltose-binding periplasmic protein, C-terminal fused by Cys-Lys-D-Ala-D-Ala, PDB entry 3vfj",0.091 µM (active)
H-GSYGHLSIGT-OH,Kd,"protein: Sufu, PDB entry 4kmd",3.86 µM (active)
